Holding throughout (set-up): species or system human, MV4-11 + K-562 + COLO205 + SK-N-BE2 + OVCAR-8
For one assay, the system named is GSK3A. The conditions noted are these: read-out: apparent Kd, n = 1.
A further assay concerns GSK3B. The conditions noted are these: read-out: apparent Kd, n = 1.
A further assay has as its system PRKCA. Particulars: read-out: apparent Kd, n = 1.
The test system of the next assay is PRKCB. The conditions noted are these: read-out: apparent Kd, compound concentrations: 100 nM and 1000 nM (sheet 'Samples'), n = 1.
In a further assay the test system is PRKCD. Particulars: read-out: apparent Kd, n = 1.
The test system of another assay is PRKCI. Particulars: read-out: apparent Kd; compound concentrations: 100 nM and 1000 nM (sheet 'Samples'), CATDS: 6.3639374568516094E-2; n = 1.
A further assay concerns PRKCQ. Particulars: read-out: apparent Kd; compound concentrations: 100 nM and 1000 nM (sheet 'Samples'), CATDS: 0.13479681678754199; n = 1.
For the next assay, the system named is RPS6KA6. The conditions noted are these: read-out: apparent Kd, n = 1.
A further assay concerns RPS6KB1. Particulars: read-out: apparent Kd, n = 1.
The subject of the next assay is IARS. The conditions noted are these: read-out: apparent Kd; compound concentrations: 100 nM and 1000 nM (sheet 'Samples'), CATDS: 0.48101189655770898; n = 1.
The next assay has as its system RIOK2. The conditions noted are these: read-out: apparent Kd; compound concentrations: 100 nM and 1000 nM (sheet 'Samples'), CATDS: 0.52054883723006395; n = 1.
For a further assay, the system named is HSPE1. Particulars: read-out: apparent Kd; compound concentrations: 100 nM and 1000 nM (sheet 'Samples'), CATDS: 0.26304172030338102; n = 1.
A further assay has as its system PGK1. The conditions noted are these: read-out: apparent Kd; compound concentrations: 100 nM and 1000 nM (sheet 'Samples'), CATDS: 0.76516694172770505; n = 1.
Another assay concerns PKM. The conditions noted are these: read-out: apparent Kd; compound concentrations: 100 nM and 1000 nM (sheet 'Samples'), CATDS: 0.19798813046119201; n = 1.
For another assay, the system named is RAN. Particulars: read-out: apparent Kd; compound concentrations: 100 nM and 1000 nM (sheet 'Samples'), CATDS: 0.17121500690258801; n = 1.
In the next assay the test system is HSP90B1. The conditions noted are these: read-out: apparent Kd, n = 1.
A further assay deals with PIK3CA. Particulars: read-out: apparent Kd, compound concentrations: 100 nM and 1000 nM (sheet 'Samples'), n = 1.
The subject of another assay is PIK3CD. The conditions noted are these: read-out: apparent Kd; compound concentrations: 100 nM and 1000 nM (sheet 'Samples'), CATDS: 0.43898083182903402; n = 1.
In another assay the test system is PIM2. The conditions noted are these: read-out: apparent Kd; compound concentrations: 100 nM and 1000 nM (sheet 'Samples'), CATDS: 0.17072245355379401; n = 1.
In the next assay the test system is SLK. Particulars: read-out: apparent Kd, n = 1.
In the next assay the test system is JAK2. The conditions noted are these: read-out: apparent Kd, compound concentrations: 100 nM and 1000 nM (sheet 'Samples'), n = 1.
The test system of the next assay is MAP3K1. Particulars: read-out: apparent Kd; compound concentrations: 100 nM and 1000 nM (sheet 'Samples'), CATDS: 0.14122884829610699; n = 1.
Another assay relates to MAP4K5. The conditions noted are these: read-out: apparent Kd; compound concentrations: 100 nM and 1000 nM (sheet 'Samples'), CATDS: 0.32149724662749601; n = 1.
In the next assay the test system is PLK1. Particulars: read-out: apparent Kd; compound concentrations: 100 nM and 1000 nM (sheet 'Samples'), CATDS: 0.55429480894525696; n = 1.
The subject of the next assay is STK10. Particulars: read-out: apparent Kd; compound concentrations: 100 nM and 1000 nM (sheet 'Samples'), CATDS: 0.168955384509856; n = 1.
[1] abbreviates: compound concentrations:100 nM and 1000 nM (sheet 'Samples').

Read-outs that look alike come from different tables or passages of the source.

For `Cl.Cn1cc(C2=C(c3c4n(c5ccccc35)CCC(CN)C4)C(=O)NC2=O)c2ccccc21` (stereo not drawn) [RO0318425-001], the potency estimated from few doses in the assay with GSK3A (compound concentrations: 100 nM and 1000 nM (sheet 'Samples'), CATDS: 7.9505519232768704E-2) was 383 nM; in the assay on GSK3B (compound concentrations: 100 nM and 1000 nM (sheet 'Samples'), CATDS: 0.10826194795631) it was 122 nM; with PRKCA (compound concentrations: 100 nM and 1000 nM (sheet 'Samples'), CATDS: 0.4123063070702), 8.81 nM; with PRKCB (CATDS: 0.195628585726322), 30 nM; in the assay with PRKCD (compound concentrations: 100 nM and 1000 nM (sheet 'Samples'), CATDS: 0.18341156503501599), 34.1 nM; with PRKCI, 1630 nM. Moreover, the potency estimated from few doses with PRKCQ was 67.5 nM; in the assay with RPS6KA6 (compound concentrations: 100 nM and 1000 nM (sheet 'Samples'), CATDS: 9.8162959720225998E-2), 167 nM; with RPS6KB1 (compound concentrations: 100 nM and 1000 nM (sheet 'Samples'), CATDS: 7.7658945876463797E-2) it was 429 nM.
On to `Cn1cc(C2=C(c3cn(C)c4cc(C(=O)O)ccc34)C(=O)NC2=O)c2ccccc21` [RO0319318-000], for which the potency estimated from few doses with GSK3A (compound concentrations: 100 nM and 1000 nM (sheet 'Samples'), CATDS: 0.46645523537497902) was 612 nM; with GSK3B (compound concentrations: 100 nM and 1000 nM (sheet 'Samples'), CATDS: 0.53874330478413901), 458 nM.
Turning to `COc1cccc(C2=C(c3cn(C)c4ccccc34)C(=O)NC2=O)c1` [RO0318649-000], the potency estimated from few doses was 802 nM with GSK3A (setting [1]); 1340 nM with GSK3B (compound concentrations: 100 nM and 1000 nM (sheet 'Samples'), CATDS: 0.44424601969869798).
Turning to `CS(=O)(=O)CCNCc1ccc(-c2ccc3ncnc(Nc4ccc(OCc5ccccc5)c(C(F)(F)F)c4)c3c2)o1.Cl` [GW574782A], the values for the potency estimated from few doses in the assay with IARS and in the assay on RIOK2 were 1950 nM and 1670 nM, respectively.
With `Cn1cc(C2=C(c3cn(C)c4ccccc34)C(=O)NC2=O)c2ccccc21` [RO0317208-000], the potency estimated from few doses is 475 nM with HSPE1, 47 nM in the assay on PGK1, 1120 nM in the assay on PKM and 1970 nM in the assay on RAN.
Turning to `C[C@@H]1CCCCN1c1cc(-c2ccc3c(N)n[nH]c3c2)nc(N)n1` [GSK2258759A], the potency estimated from few doses with HSP90B1 (setting [1]) is 968 nM.
For the molecule `COc1ccc(Nc2nccc(N3CCC(NC(=O)c4cc5ccccc5s4)C3)n2)cc1` (stereo not drawn) [GSK1379738A], the potency estimated from few doses with HSP90B1 (compound concentrations: 100 nM and 1000 nM (sheet 'Samples'), CATDS: 0.19171870490815801) is 1350 nM; with PIK3CA (CATDS: 0.37756355389393098), 248 nM; with PIK3CD, 190 nM; in the assay on PIM2 it was 2150 nM.
Consider `Cn1cc(C2=C(c3c4n(c5ccccc35)CCC(CN)CC4)C(=O)NC2=O)c2ccccc21` (stereo not drawn) [RO0319371-000], for which the potency estimated from few doses in the assay with GSK3A (setting [1]) is 608 nM; in the assay on GSK3B (setting [1]), 504 nM; in the assay with PRKCA (setting [1]), 22.2 nM; in the assay with PRKCB (CATDS: 0.217434450418582) it was 52.3 nM; with PRKCD (setting [1]) it was 31.6 nM; with RPS6KA6 (setting [1]) it was 342 nM. Besides, the values for the potency estimated from few doses in the assay on RPS6KB1 (setting [1]) and in the assay with SLK (setting [1]) were 306 nM and 2120 nM, respectively.
Consider `COC(=O)Nc1nc2ccc(S(=O)(=O)c3ccc(NC(=O)Nc4cc(C(F)(F)F)ccc4F)cc3)cc2[nH]1.Cl` [GW680908A], for which the potency estimated from few doses in the assay with JAK2 (CATDS: 1) is 356 nM.
As for `O=C(Nc1n[nH]c2nc(-c3ccco3)ccc12)C1CC1` [SB-743899], the potency estimated from few doses is 1390 nM in the assay with GSK3A (compound concentrations: 100 nM and 1000 nM (sheet 'Samples'), CATDS: 0.54830406508791196); 1990 nM in the assay with PRKCD (compound concentrations: 100 nM and 1000 nM (sheet 'Samples'), CATDS: 0.45951776162212499).
Take `NC(=O)c1sc(-n2cnc3cc(C(F)(F)F)ccc32)cc1OCc1ccccc1Br` [GW853609X]: the potency estimated from few doses is 1140 nM in the assay on JAK2 (CATDS: 0.37091451707305101) and 204 nM with PIK3CA (CATDS: 0.76689409603513903).
`COc1cc2ncn(-c3cc(OCc4ccccc4Cl)c(C(N)=O)s3)c2cc1OC` [GW852849X]: the potency estimated from few doses in the assay with MAP3K1 is 1950 nM; in the assay with MAP4K5, 184 nM; in the assay with PLK1, 68.2 nM; with SLK (compound concentrations: 100 nM and 1000 nM (sheet 'Samples'), CATDS: 0.14112272983739199) it was 1960 nM; with STK10, 1000 nM.

Source of the values: PMC11062922 (Nature Chemical Biology, 2023).
